Screen size: about 360,000 compounds; about 25,000 (6.9%) were called active. Another 9% or so got no clear call; they are omitted. Calls come from the whole dose curve; as a rule, active = well fitted inhibition curve with a large enough effect; inconclusive = small, poorly fitted or top-dose-only effect; inactive = flat fitted curve, though single readings scatter. The list comes from a sample in which actives are over-represented; it also holds similar structures and randomly drawn compounds.

The results in this text go back to PubChem BioAssay AID588342 (National Center for Advancing Translational Sciences (NCATS), 2011).

Sequence of Luciferin 4-monooxygenase (Photinus pyralis) (P08659 whole entry, looked up): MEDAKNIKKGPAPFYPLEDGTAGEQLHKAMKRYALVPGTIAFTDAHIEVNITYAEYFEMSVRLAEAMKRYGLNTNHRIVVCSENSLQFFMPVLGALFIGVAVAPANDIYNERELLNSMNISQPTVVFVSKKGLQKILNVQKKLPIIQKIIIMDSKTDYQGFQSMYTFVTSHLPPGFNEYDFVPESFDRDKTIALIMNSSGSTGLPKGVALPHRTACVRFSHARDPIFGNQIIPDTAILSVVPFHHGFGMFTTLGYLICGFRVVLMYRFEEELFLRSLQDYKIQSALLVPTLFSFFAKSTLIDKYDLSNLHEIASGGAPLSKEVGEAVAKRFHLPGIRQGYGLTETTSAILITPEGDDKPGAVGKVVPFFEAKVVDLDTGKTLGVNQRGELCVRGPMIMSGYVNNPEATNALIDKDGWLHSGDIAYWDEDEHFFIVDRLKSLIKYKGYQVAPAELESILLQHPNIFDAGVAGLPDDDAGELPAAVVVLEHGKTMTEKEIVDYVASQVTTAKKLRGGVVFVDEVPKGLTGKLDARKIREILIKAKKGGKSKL

The target of this experiment is Luciferin 4-monooxygenase (Photinus pyralis) (UniProt P08659). In words: qHTS profiling assay for firefly luciferase inhibitor/activator using purifed enzyme and Km concentrations of substrates (counterscreen for miR-21 project).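 For activity change, negative = inhibition: plate controls were vehicle for no effect and reference inhibitor for full effect.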 Note: nearly all actives have a fitted effect of over 55% in size. Particulars: purified FLuc, luminescence inhibition; series mostly up to 57.5 µM; activity change, negative = inhibition: at the top concentration. The text has this:
MLPCN Grant: 1 R21 NS059478-01 (miR-21 grant) Assay Provider: NCGC NCGC Assay Overview: Firefly (Photinus pyralis) luciferase is one of the most commonly used transcriptional reporters for a number of reasons. It is considered one of the more dynamically responsive reporters -that is, responsive to changes in reporter transcription - as it requires no post-translational modifications and is enzymatically active directly after protein synthesis (Wood, 1998). Additionally, the half-life of the luciferase protein is short relative to other reporter-gene products (Wood, 1995). Whereas reporters with long half-lives potentially allow for increased signal due to accumulation of reporter-gene product, once accumulated in the cell, dynamic changes in reporter-gene expression may be difficult to detect(Fan and Wood, 2007; Almond et al., 2004). It has been shown that wild-type P. pyralis luciferase has a half-life of approximately […] hours in mammalian cells (Thompson et al., 1991). Firefly luciferase reporter-gene assays are also generally considered one of the most sensitive assay types (Wood, 1995; Wood, 1998). Although light produced in a bioluminescence reaction is of lower intensity than that produced during fluorescence emission, this is offset by little to no background light inherent to luminescent assays. Thus the luciferase reporter can be expressed at much lower levels than fluorescent proteins while still providing robust signal. # However, it was initially observed, in 1991, by Thompson et al., that compounds that resemble the substrates of firefly luciferase (FLuc) can act as competitive inhibitors of the enzyme, and that these compounds, upon interaction with luciferase in the cell, can actually stabilize the protein and increase its half-life. Accumulated intracellular FLuc protein can be measured as an increase in luminescence signal, upon addition of detection reagents (which contain high concentrations of FLuc substrates) commonly used in high-throughput screening. In cell-based reporter gene assays that use FLuc as the reporter gene to quantitate the potential influence of a given compound against the target biology, this apparent increase in luminescence can mistakenly be interpreted as identification of a compound that is active against the target of interest. This is the case for the miR-21 FLuc reporter gene assay used to identify inhibitors of the miR-21 pathway (PubChem AID 2289) - compounds of interest will inhibit miR-21 biogenesis/expression or activity, and are identified by causing an increase in luminescence, due to increased FLuc translation. However, FLuc inhibitory compounds that stabilize the FLuc protein will give an identical read-out, making it difficult to distinguish compounds that are active against the target from those active against FLuc. Previous profiling work to determine the prevalence of compounds that affect FLuc enzymatic activity (PubChem AID 411) identified that ~3% of the MLSMR library (then at ~72K) inhibited FLuc. […] Since the MLSMR had grown to ~350K compounds, and since it was expected that a significant percentage of compounds found active in the miR-21 FLuc assay would be FLuc inhibitors, the library was screened for activity against FLuc using a biochemical assay of purified FLuc and KM concentrations of FLuc substrates (D-luciferin and ATP).
NCGC Assay Protocol Summary: Reagents: 50mM Tris acetate, pH 7.5; 10mM Mg acetate; 10uM D-luciferin (Sigma #L9504); 10uM ATP; 0.01% Tween-20; 0.05% BSA; 10nM P. pyralis luciferase (Sigma #L9506) Control compounds used were two known firefly luciferase inhibitors (compounds (2) and (5) in Auld et al., 2010), and DMSO. […]
As to `CC(=O)Oc1ccccc1C(=O)Nc1ncc([N+](=O)[O-])s1`, the Potency is 6.75 µM (active). On to `Cc1ccccc1NC(=O)COC(=O)c1cc(C)n(C2CC2)c1C`, for which the “activity change, negative = inhibition” value is -2.71% (inactive). For `C[C@]12CC[C@H](O)C[C@H]1CC[C@@H]1C2CC[C@]2(C)[C@@H](C3=CC(=O)OC3)[C@@H](O)C[C@]12O` (stereo partly drawn), the “activity change, negative = inhibition” value was 2.82% (inactive). Same read-out and setting: to `CC1=C(C(=O)Nc2ccccc2)S(=O)(=O)CCO1` belongs 2.71% (inactive); to `CCN(CC)C(=O)c1ccc(NC(=O)c2sccc2-c2ccccc2)cc1`, -3.15% (inactive). Same read-out and setting: as for `Cn1cc(C(=O)OCC(=O)N2CCCC2)c2ccccc21`, the figure is -4.49% (inactive).

Consider `Cn1c(O)c(C=NCCN2CCNCC2)c(=O)n(C)c1=O`, for which the “activity change, negative = inhibition” value was 5.53% (inactive). On to `COc1ccc(Br)cc1CNCCc1cccc(Cl)c1`, for which the “activity change, negative = inhibition” value was 0.615% (inactive). The same measure, in the same setting: to `Cc1nnc(NC(=O)c2cccn(Cc3cccc(F)c3)c2=O)s1` belongs 2.28% (inactive).

As to `N#Cc1ccc(Cn2cc(C(=O)c3ccco3)c3ccccc32)cc1`, the Potency is 19 µM (active). Turning to `O=C(O)CCn1cc(C=C2C(=O)NC(=S)NC2=O)c(-c2cccc(Br)c2)n1`, the Potency is 21.3 µM (active). With `Cc1cc(C(=O)OCC(=O)Nc2c(F)cccc2F)c(C)n1C1CC1`, the “activity change, negative = inhibition” value is 2.98% (inactive). Still for that read-out and setting: as for `Cc1cc(C)cc(NC(=S)NC2CC3CCCC(C2)N3Cc2cccs2)c1` (stereo not drawn), the figure is -1.54% (inactive).

On to `Cc1ccc(-c2nc3ccccc3c(=O)n2-c2ccc(Br)cn2)cc1`, for which the “activity change, negative = inhibition” value was 2.91% (inactive). Turning to `Cc1cccc(N2C(=O)NC(=O)/C(=C\c3cnn(-c4ccccc4)c3)C2=O)c1`, the Potency was 15.1 µM (active). As for `CCC12CCN(CCc3ccccc3)CC1Oc1c(O)cccc12` (stereo not drawn), the “activity change, negative = inhibition” value is 6.79% (inactive).

With `O=C1NC(=O)N(Cc2ccco2)C(=O)/C1=C\c1ccc(-c2ccc(F)cc2)o1`, the Potency is 10.7 µM (active).

For the compound `CCc1cccc2c(C#N)cn(CC(=O)N3CCOCC3)c12`, the “activity change, negative = inhibition” value is -0.188% (inactive).

As for `C=CCN1C(=O)NC(=O)/C(=C/c2ccc(OCC(=O)Nc3ccc(C)cc3)cc2)C1=O`, the Potency is 21.3 µM (active). Consider `c1csc(-c2nnc(COc3ccc4c(c3)OCO4)o2)c1`, for which the Potency is 19 µM (active). As for `COC(=O)C1=C(c2ccc(Cl)c(C(F)(F)F)c2)C[C@@H]2CC[C@H]1N2C(=O)NC1CC1`, the “activity change, negative = inhibition” value is -0.397% (inactive).

`O=[N+]([O-])c1ccc(C2C3C(c4ccccc4)=NC4(CCCCC4)N32)cc1` (stereo not drawn): the “activity change, negative = inhibition” value was 7.73% (inactive). Same read-out and setting: as for `COC(=O)C1=C(c2ccc(F)cc2OCc2ccccc2)C[C@@H]2CC[C@H]1N2C(=O)NCc1ccc(C(C)(C)C)cc1`, the figure is 1.61% (inactive). With `Cc1ccccc1N1C(=O)NC(=O)/C(=C\c2cc(C)n(C)c2C)C1=O`, the “activity change, negative = inhibition” value is 1.58% (inactive). On to `O=C(CCC(=O)N1C[C@H]2C[C@@H](C1)c1cccc(=O)n1C2)NCc1ccccc1C(F)(F)F`, for which the “activity change, negative = inhibition” value was -1.48% (inactive). Still for that read-out and setting: as for `COc1ccc(C(=O)C2CN(C)CC2C(=O)c2ccc(OC)cc2)cc1` (stereo not drawn), the figure is -0.072% (inactive).

As to `CN1CCN(C(=O)COc2ccc(C(C)(C)C)cc2Br)CC1`, the “activity change, negative = inhibition” value is 0.792% (inactive).

On to `c1ccc2sc(C3CCCNC3)nc2c1` (stereo not drawn), for which the “activity change, negative = inhibition” value is -2.06% (inactive).
